# Source: PubChem
# mHTT-CaM PPI inh = inhibitors of human mutant huntingtin-calmodulin interaction | inhibition, % at 15 µM | P42858 | AlphaScreen His-mHTT/GST-CaM binding, luminescence | 3.6% of 190,000 active;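 also: 0% = both proteins with DMSO and 100% = one protein alone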
# Target sequence (P42858 whole entry, looked up, stated change not applied): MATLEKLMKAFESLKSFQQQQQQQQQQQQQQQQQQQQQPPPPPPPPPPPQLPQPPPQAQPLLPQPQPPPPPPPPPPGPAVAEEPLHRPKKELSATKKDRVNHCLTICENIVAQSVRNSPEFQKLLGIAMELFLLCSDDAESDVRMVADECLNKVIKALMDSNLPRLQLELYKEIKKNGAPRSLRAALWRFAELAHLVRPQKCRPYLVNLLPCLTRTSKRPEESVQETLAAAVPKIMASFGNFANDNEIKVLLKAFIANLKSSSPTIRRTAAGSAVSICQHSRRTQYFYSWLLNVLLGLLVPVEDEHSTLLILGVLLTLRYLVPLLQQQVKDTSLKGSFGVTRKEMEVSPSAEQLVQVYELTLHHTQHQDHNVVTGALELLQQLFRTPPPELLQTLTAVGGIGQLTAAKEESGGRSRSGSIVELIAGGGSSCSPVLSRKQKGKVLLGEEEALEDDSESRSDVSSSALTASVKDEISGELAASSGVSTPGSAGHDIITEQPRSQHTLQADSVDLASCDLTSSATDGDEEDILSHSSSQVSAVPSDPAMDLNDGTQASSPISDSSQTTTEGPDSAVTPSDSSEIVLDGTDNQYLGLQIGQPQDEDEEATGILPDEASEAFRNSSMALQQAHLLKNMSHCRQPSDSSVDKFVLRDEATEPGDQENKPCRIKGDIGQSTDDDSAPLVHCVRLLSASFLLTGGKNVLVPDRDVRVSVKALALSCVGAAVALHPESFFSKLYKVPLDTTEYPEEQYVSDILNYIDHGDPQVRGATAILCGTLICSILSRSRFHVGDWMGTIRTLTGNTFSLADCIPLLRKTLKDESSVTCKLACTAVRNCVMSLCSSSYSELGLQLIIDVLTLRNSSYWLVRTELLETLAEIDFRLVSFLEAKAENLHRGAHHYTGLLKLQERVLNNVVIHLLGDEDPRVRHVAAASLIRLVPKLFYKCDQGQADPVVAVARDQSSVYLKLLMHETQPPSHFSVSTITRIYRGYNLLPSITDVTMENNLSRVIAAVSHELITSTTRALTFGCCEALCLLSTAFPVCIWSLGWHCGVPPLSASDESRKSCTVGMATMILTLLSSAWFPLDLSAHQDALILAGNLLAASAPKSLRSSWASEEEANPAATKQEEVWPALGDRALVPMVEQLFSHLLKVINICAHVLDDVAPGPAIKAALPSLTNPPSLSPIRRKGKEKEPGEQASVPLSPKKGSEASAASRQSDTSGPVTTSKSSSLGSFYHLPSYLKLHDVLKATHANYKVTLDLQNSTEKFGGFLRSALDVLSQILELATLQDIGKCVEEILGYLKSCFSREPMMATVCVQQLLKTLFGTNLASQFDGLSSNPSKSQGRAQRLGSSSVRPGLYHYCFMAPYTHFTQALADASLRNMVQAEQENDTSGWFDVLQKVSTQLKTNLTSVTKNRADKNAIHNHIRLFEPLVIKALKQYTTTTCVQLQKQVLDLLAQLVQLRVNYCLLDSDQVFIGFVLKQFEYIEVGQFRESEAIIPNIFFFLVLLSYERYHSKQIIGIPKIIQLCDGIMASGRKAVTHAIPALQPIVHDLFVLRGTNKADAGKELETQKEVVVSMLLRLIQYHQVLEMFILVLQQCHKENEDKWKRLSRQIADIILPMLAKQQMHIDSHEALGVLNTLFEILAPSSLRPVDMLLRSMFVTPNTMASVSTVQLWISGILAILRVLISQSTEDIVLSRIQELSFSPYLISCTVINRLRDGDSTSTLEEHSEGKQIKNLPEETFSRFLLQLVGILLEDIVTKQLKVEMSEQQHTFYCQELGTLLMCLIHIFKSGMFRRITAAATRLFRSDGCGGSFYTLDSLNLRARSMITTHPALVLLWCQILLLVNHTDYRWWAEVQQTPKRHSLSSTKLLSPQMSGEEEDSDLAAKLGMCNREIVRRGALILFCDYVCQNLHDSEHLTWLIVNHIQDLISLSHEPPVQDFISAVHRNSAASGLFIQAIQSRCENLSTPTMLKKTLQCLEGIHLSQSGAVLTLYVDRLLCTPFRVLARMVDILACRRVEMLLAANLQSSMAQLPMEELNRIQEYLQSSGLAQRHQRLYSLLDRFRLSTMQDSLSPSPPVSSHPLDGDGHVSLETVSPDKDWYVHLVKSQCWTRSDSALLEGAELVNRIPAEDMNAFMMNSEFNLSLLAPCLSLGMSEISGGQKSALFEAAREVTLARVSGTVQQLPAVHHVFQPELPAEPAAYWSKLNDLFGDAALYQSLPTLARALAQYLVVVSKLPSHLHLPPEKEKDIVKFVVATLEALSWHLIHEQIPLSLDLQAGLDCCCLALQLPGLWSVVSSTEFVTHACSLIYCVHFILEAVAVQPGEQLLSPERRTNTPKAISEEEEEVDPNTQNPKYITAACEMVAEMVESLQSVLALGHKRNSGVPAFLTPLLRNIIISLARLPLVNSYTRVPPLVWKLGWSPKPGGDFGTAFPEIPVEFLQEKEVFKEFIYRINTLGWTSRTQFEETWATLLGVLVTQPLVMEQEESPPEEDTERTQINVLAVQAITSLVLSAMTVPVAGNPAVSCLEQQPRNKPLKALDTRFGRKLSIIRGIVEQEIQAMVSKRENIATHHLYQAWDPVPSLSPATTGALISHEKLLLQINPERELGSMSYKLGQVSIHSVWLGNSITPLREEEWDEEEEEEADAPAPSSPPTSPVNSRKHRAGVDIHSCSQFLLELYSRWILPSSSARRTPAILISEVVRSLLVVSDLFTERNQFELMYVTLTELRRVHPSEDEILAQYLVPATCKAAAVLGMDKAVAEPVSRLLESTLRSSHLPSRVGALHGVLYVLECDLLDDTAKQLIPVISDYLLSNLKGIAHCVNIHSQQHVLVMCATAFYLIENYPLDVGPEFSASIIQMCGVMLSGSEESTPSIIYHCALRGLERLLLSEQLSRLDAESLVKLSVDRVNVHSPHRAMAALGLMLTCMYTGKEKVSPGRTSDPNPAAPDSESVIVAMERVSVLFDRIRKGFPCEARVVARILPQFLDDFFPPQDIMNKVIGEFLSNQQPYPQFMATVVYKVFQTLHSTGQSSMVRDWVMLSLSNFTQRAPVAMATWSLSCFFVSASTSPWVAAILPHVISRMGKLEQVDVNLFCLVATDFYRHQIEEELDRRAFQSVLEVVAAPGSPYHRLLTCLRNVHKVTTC
# Pf apPOL inh = Pf-apPOL DNA polymerase inhibition | Recombinant Pf-apPOL, molecular beacon fluorescence, 1.5 h | inhibition, % at 10 µM | 0.25% of 210,000 active
# An asterisk follows results filed as active; i = inactive; . = no result shown. The list is not random: actives were taken first. Their share in the collection is about 3.6%. Rule as the data show it: active = inhibition above about 50%; inactive = the rest.
SMILES,mHTT-CaM PPI inh,Pf apPOL inh
O=C(Cn1nc(-c2ccc(F)cc2)ccc1=O)N1CCN(c2ncccn2)CC1,5,-7
COc1ccc(-n2c(-c3cccc(OC)c3)csc2=NCc2cccnc2)cc1,.,6
O=C(Nc1nccs1)c1ccc(NC(=O)c2ccccc2[N+](=O)[O-])cc1,13,-3
Cc1cccc(C(=O)Nc2c(C)nc3sccn3c2=O)c1,-4,4
CCCCN1C(=O)C(CC(=O)Nc2cccc(SC)c2)Sc2ncccc21 (configuration not stated),2,-4
CCOC(=O)c1ccc(-n2c(C)ccc2C)cc1,.,-6
O=C(O)c1ccc2c3c1C1C=CCC1CN3CC1CC=CC21 (configuration not stated),16,12
CC(=O)n1c(=O)n(-c2ccccc2)c(=O)c2c(C)c(C)sc21,0,-11
CC(C)(C)CC(C)(C)N=C1Nc2ccccc2N[C@]12C[C@H]1CCCC(=O)N3CC[C@@H](C2)[C@@H]13,49,-6
O=C(/C=C/c1cn(-c2ccccc2)nc1-c1cccnc1)c1cccs1,52*,0
O=C(O)c1cccc(NC2=CC(=NS(=O)(=O)c3cccs3)c3ccccc3C2=O)c1,44,22
CC1=C(C#N)c2nc(N)c(C#N)c(C)c2/C1=C/c1ccc(O)cc1,64*,-4
CCCCN(CCCC)S(=O)(=O)c1cc(Br)cc2c1N(C(=O)CC)CC2,-6,-2
CCOC(Cn1c(SCC(=O)Nc2ccccc2Cl)nc2ccccc2c1=O)OCC,-7,-5
Cc1ccc(-c2cn(-c3cc(C)cc(C)c3)c(=O)[nH]2)cc1,18,-2
CC(=O)c1cc(C(=O)CC(=O)Nc2cccc([N+](=O)[O-])c2)sc1Nc1ccccc1,11,0
CCN1c2cc(C)ccc2-n2cccc2C12CCN(C(=O)NCc1ccccc1)CC2,81*,-1
N#Cc1c(F)cccc1NCCc1ccccn1,.,-4
Cc1ccc(NCCNS(=O)(=O)c2ccc(-c3csc(C)n3)s2)nn1,99*,-6
Cc1cc2c(N3CCC(C(=O)Nc4ccc(C)c(F)c4)CC3)nccc2s1,7,-1
CCOc1ccc(C(=O)N2CCC(n3cnc4ccc(C)cc43)CC2)cc1,77*,-3
Cc1ccc2n1CCN(C(=O)Nc1ccccc1C(F)(F)F)C2C(C)C (configuration not stated),-1,-1
COc1ccc(Cl)cc1NC(=O)CSc1nnc(-c2c[nH]c3ccccc23)n1C,55*,-12
CCN(CC)CCCNC(=O)CSc1nc2nc(C)cc(C)n2n1,2,-16
O=C1OCCN1C(=O)[C@H]1[C@H](c2ccc([N+](=O)[O-])cc2)C(c2cccc(Cl)c2)=NN1c1ccccc1,55*,-1
SMILES,mHTT-CaM PPI inh,Pf apPOL inh
COc1cc(OC)c2ccc(=O)oc2c1C(CCN1CCCC(C)C1)c1ccc(N(C)C)cc1 (configuration not stated),54*,-1
CC(C)CSC1=NSC2=NC(=O)/C(=C\c3ccc([N+](=O)[O-])o3)C(=N)N12,79*,-3
O=[N+]([O-])c1cccc(C2NCCC3(O)CCCCC23)c1 (configuration not stated),-13,0
CCC(=O)NC1CCc2[nH]c3ccc(C)cc3c2C1 (configuration not stated),26,-4
Cc1ccccc1OCC(=O)Nc1ccc([N+](=O)[O-])cc1Cl,-2,-5
Cc1cccc2sc(NC(=O)c3coc(NC(=O)c4cccs4)n3)nc12,99*,-19
COc1ccc(C2C3=C(Nc4ncnn42)c2ccccc2OC3c2cccc(Cl)c2)cc1 (configuration not stated),41,-10
O=C(C1CCC1)N1CCN(C2=NN=C(c3cccs3)CS2)CC1,78*,-5
O=C1c2ccc(Oc3ccc([N+](=O)[O-])cc3)cc2C(=O)N1Cc1cccnc1,14,0
CCN1CCCn2cc(S(=O)(=O)Nc3ccccc3C)cc2C1=O,6,4
Cc1ccnc(Nc2nc(CC(=O)Nc3nnc(C)s3)cs2)c1,56*,22
COc1ccc(CN2CCc3nc(N4CCC(C)CC4)ncc3C2)c(OC)c1,74*,3
Cc1ccc(S(=O)(=O)N(C)c2ccc(N)cc2)cc1,6,24
CC12CCC3c4ccc(O)cc4CCC3C1CC(=Cc1ccccc1)C2O (configuration not stated),97*,-11
N#CCOc1nc(-c2ccccc2)cc(-c2ccco2)c1C#N,.,0
CCOc1ccc(C2NC(=O)c3c(sc4c3CCN(C)C4)N2)c(O)c1 (configuration not stated),3,-5
Cc1noc(-c2cccnc2)c1C(=O)N1CCC(Cc2ccccc2)CC1,20,-1
COc1cc(O)c2c(c1)oc(=O)c1c3cc(O)c(O)cc3oc21,.,51*
O=C(Nc1ccc(F)c(Cl)c1)N1CC2CCCN2c2ccccc21 (configuration not stated),4,-3
O=C(Nc1nccs1)C(c1ccccc1)n1cccc1 (configuration not stated),35,5
CN(C)Cc1c(O)ccc2c(=O)c(Oc3ccc4ccccc4c3)c(C(F)(F)F)oc12,76*,-1
Cn1nc(-c2nc(-c3ccccc3)no2)c2c1CCN(C(=O)COc1ccccc1)C2,33,-6
O=[N+]([O-])c1cc(CN2CCCCC2)c2cccnc2c1O,100*,0
CCN1C(=O)/C(=C2\C=Cc3ccccc3N2CC)SC1=Nc1ccc(N2CCOCC2)cc1,0,-3
CCCC(=O)NC(c1ccccc1)c1ccc2cccnc2c1O (configuration not stated),100*,-4
SMILES,mHTT-CaM PPI inh,Pf apPOL inh
O=C(Nc1cccc(O)c1)c1ccc(Cl)cc1,-3,-11
COc1cc(/C=c2\sc3nc4ccccc4n3c2=O)cc([N+](=O)[O-])c1O,57*,1
CC(C)CC(=O)Nc1nnc(C2CC(=O)N(c3ccc(Cl)cc3)C2)o1 (configuration not stated),2,-3
COc1ccc(-c2cnn3c(C)c(C(=O)NCc4ccc(F)c(F)c4)cnc23)cc1,-5,2
COCc1nnc(NC(=O)Cc2ccc(Cl)cc2)s1,-1,0
Cn1c(=O)c(N2CCN(C(=O)COc3ccc(Cl)cc3)CC2)nc2ccncc21,20,6
Cc1ccc(N=Cc2cc(Cl)cc([N+](=O)[O-])c2O)cc1,6,11
CC/C(=C\c1ccccc1)c1cccc2oc3ccccc3c12,-12,1
COc1cccc2cc(-c3cc(=O)oc4cc(OCC(=O)OC(C)C)ccc34)c(=O)oc12,9,-6
CC1(C)CC2CC(C)(CN2C(=O)c2cnn3c2NC(c2cccs2)CC3C(F)(F)F)C1 (configuration not stated),15,7
Cc1ccccc1OCC(=O)N1N=C(c2cccc(Br)c2)CC1(O)C(F)(F)F (configuration not stated),99*,-3
CCc1nnc(SCC(=O)Nc2cccc(C(F)(F)F)c2)nc1CC,-5,-1
Cc1ccc(Nc2nc(-c3ccc(F)cc3)cs2)cc1,35,-5
CCSc1ccccc1C(=O)NCCS(=O)(=O)N1CCc2ccccc2C1,2,-4
Cc1cc(C)n(CNc2nonc2/C(N)=N/OCc2c(F)cccc2Cl)n1,i,4
CCc1cc(-c2n[nH]c(C)c2-c2ccccc2)c(O)cc1O,69*,0
